FMDV inh: antivirals against foot and mouth disease virus; FMDV antiviral cell-based qHTS; Potency, µM (highest dose often 57.9 µM), for inactives: top-dose activity change, negative = inhibition, actives largely listed as inhibitors; hit rate 1.2% among 410,000; calls by dose curve; tested in HEK293T cells; further: read-out not given here; potency means the concentration at half of the fitted maximal effect; nearly all actives have a fitted effect of over 45% in size
HCMV antiviral: blocks human cytomegalovirus replication. activity change, negative = inhibition, % at 57.5 µM. hit rate 4.5% among 410,000. HFF cells, HCMV-luciferase reporter, 72 h; stronger effect = lower value; in the data active means activity change below about -60%; inconclusive means no clear call, values can overlap the other calls; inactive means above about -39%
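Compounds were evaluated in HFFs infected with an HCMV luciferase reporter virus (MOI 1 PFU/cell). Luciferase in lysates collected 72 h post infection served as the replication measure.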
HCV inhibitor: HCV inhibition; Huh7.5.1 HCVcc-Cre infection, luciferase reporter, 44 h; Potency, µM (doses to about 41.8 µM), for the others: at the top dose activity change, negative = inhibition, usual class: inhibitors; hit rate 3.4% among 340,000; AID 651820; active means well fitted inhibition curve with a large enough effect; inconclusive means small, poorly fitted or top-dose-only effect, or another doubt; inactive means no such curve, though single readings can be large or run the other way; further: potency means the concentration at half of the fitted maximal effect
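Seed cells (1,000/well) for 4 h; treat with compound and infect with HCVcc-Cre, moi about 0.5. Incubate 44 h, then detect luciferase activity.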
VACV Venus inh: inhibitors of vaccinia virus (Venus reporter); Vaccinia virus Venus reporter expression, fluorescence; Potency, µM (top dose mostly 36.5 µM), for the others: at the top dose activity change, negative = inhibition, actives largely listed as inhibitors; hit rate 0.46% among 330,000; calls by dose curve; tested in A549 cells; further: potency means the concentration at half of the fitted maximal effect; nearly all actives have a fitted effect of over 30% in size
VACV mCherry inh: inhibitors of vaccinia virus infection (mCherry reporter signal); hit rate 0.63% among 310,000; Potency, µM (series often up to 36.5 µM), for the others: at the highest dose activity change, negative = inhibition, most hits filed as inhibitors; Vaccinia virus mCherry reporter infection, fluorescence; AID 720579; calls by dose curve; tested in A549 cells; further: potency means the concentration at half of the fitted maximal effect; nearly all actives have a fitted effect of over 35% in size
Starred values were filed as active, the others as inactive; i = inactive; ? = inconclusive; · = not tested or not shown; ! = repeats disagree; [ ] = dose if it differs, or a comment. The list is not random: actives were taken first. Their share in the collection is about 7.3%. On the % scale 0 is the no-effect control and ±100 the full control effect.

SMILES	FMDV inh	HCMV antiviral	HCV inhibitor	VACV Venus inh	VACV mCherry inh
COc1ccc(S(=O)(=O)N2CCN(C(=O)c3cc4c(s3)CCC4)CC2)cc1	?	-78.0*	-12.7%	-15.2%	i
O=C1N/C(=N/N=C/c2ccccc2O)SC1Cc1ccc(F)cc1 (centres undefined)	-5.3%	-65.8*	?	?	?
Cc1cc(N2CCN(Cc3cn(C)nc3-c3cccc(Cl)c3)CC2)cc(C)n1	-21.6%	?	7.08µM*	-28.4%	-29.8%
O=C(COC(=O)c1ccc[nH]c1=O)Nc1ccc(N2CCCCC2)cc1	2.51µM*	-75.4*	-24.6%	·	·
COc1ccc(OC)c(CCNC(=O)C(C)n2nc(C)c3c(C)n(-c4ccccc4)nc3c2=O)c1 (centres undefined)	-7.8%	-10.4	?	-12.3%	i
CC1(C)NC(=O)N(CCCCOc2ccc(Cl)cc2C=O)C1=O	-6.7%	-60.0*	-14.9%	-21.7%	-5.1%
CC(=O)N(Cc1cc(=O)[nH]c2ccccc12)c1ccccc1C	-9.9%	-1.9	14.0%	-6.7%	-9.4%
CCCOc1ccc(CSC(=N)N)cc1C(=O)OC	-14.9%	23.7	-23.7%	-19.6%	-3.1%
Cc1ccc(CNC(=O)Cc2csc(Nc3nc(=S)[nH]c4ccccc34)n2)cc1	·	51.3	·	·	·
COc1ccc(N(CC(=O)N/N=C/c2ccc(OC3CSC3)cc2)S(=O)(=O)c2ccccc2)cc1	-19.3%	?	?	-18.8%	-22.5%
COCCNC(=S)N1CCC2CC1c1cc(-c3ccc4c(c3)OCO4)ccc12 (centres undefined)	-10.3%	-21.5	·	-1.0%	i
Cc1nc(N)sc1-c1csc(Nc2ncccn2)n1	0.0%	-77.1*	?	-6.8%	-6.1%
O=C(Nc1ccc(-n2ccc(C(F)(F)F)n2)cc1)Nc1cccc(Cl)c1	·	-84.3*	·	·	·
Cc1cc(CNC(=O)c2cccc3c2C(=O)c2ccc(-c4ccc(F)cc4OCc4ccccc4)cc2S3(=O)=O)c(C(F)(F)F)o1	-9.0%	-17.1	?	-14.3%	i
CN(C)/C=C/C(=O)c1ccc([N+](=O)[O-])c(CS(=O)(=O)c2ccccc2)c1	-7.6%	-98.2*	0.7%	-10.9%	i
COc1cc(CN2CCc3nc(N4CCN(c5ccccn5)CC4)ncc3C2)cc(OC)c1OC	?	-63.4*	·	?	-7.1%
COc1ccc(OC)c(NC(=O)C2(C)CCN2Cc2ccccc2Cl)c1 (centres undefined)	-7.4%	5.8	·	-9.8%	16.6%
CC(=O)c1cccc(NC(=O)c2ccc(N(Cc3ccccc3)S(C)(=O)=O)cc2)c1	31.6µM*	5.5	-25.8%	·	·
CC(=O)OC1CC2C(C)(C)C(=O)C=C[C@]2(C)C2CC[C@]3(C)C(=CC(=O)OC3c3ccoc3)[C@]12C (some centres undefined)	25.1µM*	·	·	?	-23.7%
COc1cccc(Oc2ccc(N)cn2)c1	14.5%	11.4	?	4.9%	-4.1%
COc1ccc(C2C(C#N)=C(N)OC3=C2C(=O)CC(C)(C)C3)cc1 (centres undefined)	0.4%	-13.2	11.7%	·	·
Cc1ccccc1Cn1c(C)nc2ccccc21	?	-86.7*	5.62µM*	-7.8%	-0.8%
C=CCn1c(Oc2ccccc2)nc2c1c(=O)n(C)c(=O)n2C	-9.8%	-11.9	9.1%	-8.5%	-10.8%
O=C1/C(=C/c2ccccn2)COc2ccccc21	?	?	19.6%	-8.4%	-16.3%
Cc1cccc(NC(=S)Nc2ccc(Oc3ccccc3)cc2)n1	-16.3%	-60.7*	?	-28.5%	-15.3%
SMILES	FMDV inh	HCMV antiviral	HCV inhibitor	VACV Venus inh	VACV mCherry inh
C(=CCSc1ccccn1)CSc1ccccn1	·	5.8	·	·	·
COc1ccc(/C=N\NC(=O)c2c(C)nc3ccc(Br)cn23)cc1	12.0%	-68.8*	3.2%	?	?
COc1ccc(OC)c(NC(=O)COC(=O)CCCN=C2NS(=O)(=O)c3ccccc32)c1	12.6%	2.4	9.4%	7.2%	-18.8%
O=c1[nH]nc(SCCS(=O)(=O)c2ccc(F)cc2)n1-c1ccc2c(c1)OCCO2	-28.4%	-80.7*	3.6%	1.58µM*	?
Cc1nn(-c2ccccc2)c(C)c1CN(C)C(=O)c1ccc(S(=O)(=O)NCc2ccco2)cc1	-28.2%	-32.6	14.1µM*	·	·
Cc1ccc(-n2nc(CO)c(C(=O)NCCCc3ccccc3)n2)cc1C	-7.2%	86.2	·	-3.2%	-3.6%
COc1cccc(-c2cc(C(=O)NCc3ccco3)no2)c1	54.0%	71.3	-21.1%	·	·
O=C(c1cc(S(=O)(=O)N2CCCC2)c[nH]1)N1CCN(c2cccc(Cl)c2)CC1	21.4%	-101.6*	·	?	?
Cc1ccc(C(=O)n2c(-c3ccccc3)cnc2SCC(=O)Nc2ccccc2)cc1	0.3%	-74.3*	-5.5%	-10.0%	i
O=C(CCS(=O)(=O)c1cc(Br)cc2c1N(C(=O)C1CC1)CC2)NCc1ccccc1Cl	17.3%	-4.7	·	-5.4%	-8.1%
O=C(Nc1cccc(S(=O)(=O)N2CCCCC2)c1)[C@@H]1CCCN1S(=O)(=O)c1ccccc1C(F)(F)F	-19.0%	-23.3	14.1µM*	·	·
COC(=O)c1cc(=O)n(Cc2cccs2)c(=Nc2ccccc2)s1	?	-12.7	?	·	·
C=CCC[C@H](Cc1ccc(F)cc1)C(=O)OC[C@@H](Cc1c[nH]c2ccccc12)NC(=O)[C@@H](CC=C)CC(=O)N[C@@H](CO)Cc1ccccc1	?	31.9	-53.1%	?	-19.6%
COc1ccccc1NS(=O)(=O)c1cc(N/C(=N\S(=O)(=O)c2ccccc2)c2ccc(F)cc2)ccc1Cl	35.9%	-4.5	35.5µM*	-21.3%	-4.3%
CC(=O)N1CCOCC1c1cc(C(=O)Nc2ccccc2)no1 (centres undefined)	19.7%	?	·	-0.9%	-9.2%
C[C@@]12C(=O)NCC(=O)N1[C@@H]1c3cc(Br)ccc3OC[C@@H]1[C@@H]2c1ccccc1	-18.3%	-0.4	9.3%	-23.3%	i
Cc1cccc(N2CCN(CCCNc3ncnc4onc(-c5ccc(Cl)cc5)c34)CC2C)c1 (centres undefined)	-24.7%	-2.4	·	-7.5%	-2.2%
COC(=O)[C@@H]1[C@@H](CO)[C@@H]2Cn3c(ccc(Br)c3=O)[C@H]1N2C(=O)Cc1ccccn1	·	3.8	·	·	·
c1ccc2c(c1)OCC(CNc1ncnc3sccc13)O2 (centres undefined)	?	-63.3*	1µM*	-21.0%	?
O=C(Nc1ccc(Br)cc1)c1cc(-c2ccc3c(c2)OCO3)on1	19.9%	-60.1*	10.0%	-8.4%	-8.7%
CCCCn1c(C)c(C(=O)OCC)c2c(CN3CCOCC3)c(O)ccc21	-15.6%	-29.3	25.1µM*	-16.9%	-22.3%
Cc1ccc(O/C=C2/Nn3c(nnc3-c3cc(-c4ccccc4)n[nH]3)S2)cc1	·	·	·	-27.6%	-10.5%
O=C(NC1CC(=O)N(c2cccc(F)c2)C1)C1CCCC1 (centres undefined)	-7.0%	-9.2	·	-13.1%	-6.7%
CCN(CC)S(=O)(=O)c1cccc(C(=O)Nc2cc(C)cc(C)c2)c1	28.1%	9.3	?	-16.0%	-24.0%
O=C1ON=C(c2ccccc2)/C1=C/c1ccc(OS(=O)(=O)c2ccccc2)cc1	31.6µM*	-32.0	0.3%	-5.1%	-13.7%
COc1cccc(Cn2c(Oc3cccc(C)c3)nc3c2c(=O)n(C)c(=O)n3C)c1	-28.6%	22.8	11.2µM*	-8.2%	·
COc1ccc(Cn2ccc3nc(C)c(C(=O)NCc4ccc(F)cc4)cc3c2=O)cc1	-17.2%	-77.4*	·	-23.3%	-11.2%
S=C(Nc1ccccc1)Nc1nc2ccccc2n1CCOc1ccccc1	24.8%	6.6	6.31µM*	·	·
